HIF-2a block: HIF-2a inhibition. inhibition, % at 18.8 µM. 360,000 tested, 0.72% active. 786-0 RCC cells HIF-2a reporter, luciferase luminescence, overnight. AID 624352;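 active = inhibition of the luminescence signal of 40% or more relative to plate controls, in a single-dose primary screen at 18.75 µM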
PPC-1+TRAIL kill: compounds killing PPC-1 cancer cells with TRAIL present (potentiator screen, no TRAIL-free arm) | 220,000 tested, 0.41% active | cell killing (% activity), % at 4 µM or 5 µM | PPC-1 cells + TRAIL, ATPLite viability luminescence;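 active = cell killing above 50% in the first pass at 4 µM, then a duplicate retest at 5 µM averaging 50% or more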;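 also: plate controls were cells with TRAIL plus DMSO for no effect and medium-only wells lacking cells for full effect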
C8 TRAIL sens: caspase-8 TRAIL sensitization; NB7+C8 cells + TRAIL, ATPlite viability luminescence; inhibition (viability loss, TRAIL sensitization), % at 10 µM; 360,000 tested, 1% active; AID 624354;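 active = compounds causing at least 50% loss of cell viability in the single-dose screen, relative to plate controls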
KKLEB cytotox: CF airway cell cytotoxicity counter-screen; KKLEB CF airway cells viability, ATPlite luminescence, overnight; hits give low values; cells stimulated with P. aeruginosa culture filtrate; activity change (cytotoxicity), % at 5 µM; 360,000 tested, 0.36% active; AID 602141;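 active = corrected activity change at or below -50% at 5 µM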
CF NFkB block: inhibitors of cystic fibrosis induced NF-kB; KKLEB NF-kB-GFP reporter, PAF-induced, GFP fluorescence overnight; inhibition, % at 5 µM; 360,000 tested, 0.86% active;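 active = at least 50% inhibition at 5 µM, scaled per plate between neutral and stimulator controls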;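 also: PAF is a Pseudomonas aeruginosa culture filtrate used as stimulus; plate controls were PAF-stimulated DMSO wells for no effect and unstimulated DMSO wells for full effect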
hiPSC survival: hiPSC single-cell survival enhancement; ATPlite luminescence; 100% = ROCK inhibitor wells, 0% = DMSO; 360,000 tested, 0.044% active; AID 602274; survival enhancement, % at 20 µM; in the data active = survival enhancement above about 18%;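 also: cells exposed to compounds for 16 hours before the ATP read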
* hit, by the source's call; . = no result shown; ! = a repeat was not active. This is a sample that favours compounds with a hit; in the whole collection about 2.2% have one here.

SMILES	HIF-2a block	PPC-1+TRAIL kill	C8 TRAIL sens	KKLEB cytotox	CF NFkB block	hiPSC survival
Cc1ccc(-c2cc(C(=O)N3CCN(c4ncccn4)CC3)c3ccccc3n2)cc1	-260	44	67*	-19	-4	-3
CCc1ccc(NC(=O)CN2CCCN(S(=O)(=O)c3ccc(F)cc3)CC2)cc1	14	.	12	-2	2	0
CCN1CCN(Cc2ccc(NC(=O)c3ccc(C)c(/C=C/c4cnc(Nc5cc(N6CCNCC6)nc(C)n5)cn4)c3)cc2C(F)(F)F)CC1	1	.	63*!	-8	76*!	-6
CC(=O)c1ccccc1-c1csc2ncnc(Sc3nnnn3C)c12	8	.	-3	-27	43	0
COc1ccc(-c2csc(C(O)c3cccc(OC)c3)n2)cc1 (centres undefined)	-67	.	-6	17	-27	7
Cc1ccc2nc(-c3cccc(N)c3)[nH]c2c1	-20	43	68*	0	12	-6
COC(=O)c1sccc1NC(=O)CC1C(=O)NCCN1C(=O)c1ccc(C)c(C)c1 (centres undefined)	8	-16	-12	10	10	0
COC(=O)c1ccc(CNC(=O)Cn2cnc3c(OCc4ccccc4)ncnc32)cc1	-6	.	-6	2	-25	1
O=c1c2cc(F)ccc2sn1-c1ccccc1	-125	.	-6	-17	44	-4
CC(C)c1ccc(-n2nc3ccc(N)cc3n2)cc1	-117	20	68*	-37	-25	-1
COc1ccc(-c2csc3nc(C(C)(C)C)oc(=O)c23)cc1OC	12	35	-2	-5	-13	0
COc1cccc(OC)c1C(=O)Nc1cccc(-c2ccc(N3CCOCC3)nn2)c1	-136	.	73*	-5	4	0
CC1CCCN(S(=O)(=O)c2ccc(C(=O)Nc3ccccc3-c3nc4ccccc4[nH]3)cc2)C1 (centres undefined)	7	11	11	-55*	68*	7
Cc1ccc(S(=O)(=O)C[C@@H]2OC3CCCCC3N2S(=O)(=O)c2ccc(C)cc2)cc1 (some centres undefined)	-6	.	-1	.	.	.
CCOC(=O)C1CCN(S(=O)(=O)c2c(Cl)ccc3nonc23)CC1	92*	.	41	-44	90*	0
O=C1C=C(c2ccc3ccccc3c2)C[C@@H](c2ccc(F)cc2)C1	-98	.	32	7	8	-1
O=C(CCl)N(c1ccccc1)c1ccccc1	20	-6	94*	-15	56*	-1
COc1cc(C(=O)OCC(=O)Nc2cc(C)on2)ccc1OCc1ccccc1Cl	-87	12	27	-4	-2	-2
CC(=O)N1CCN(c2ccccc2NC(=O)COc2ccccc2C)CC1	17	-1	-9	-11	15	1
O=C(COC(=O)c1cnccn1)NCc1ccc2c(c1)OCO2	12	27	-3	15	11	-1
COc1ccc(C(=O)C(CN2CCOCC2)c2ccccc2)cc1 (centres undefined)	-20	-13	2	-61*	54*	-1
O=C1NCCN(CC2CCN(CCc3ccc(Cl)c(Cl)c3)CC2)C1=O	4	.	-6	1	-2	-1
CC(=O)Nc1ccc(NC(=O)C(C)OC(=O)CSCc2cccc(Cl)c2)cc1 (centres undefined)	17	.	-13	7	20	0
Cc1ccc2c(c1)COc1c3ccc(C(=O)O)cc3nn1-2	83*	.	34	0	-6	0
CC1CC2(C)C(=CC1=O)CCC1C2C(O)CC2(C)C1CCC2(O)C(=O)CO (centres undefined)	11	.	-6	10	67*	-2
SMILES	HIF-2a block	PPC-1+TRAIL kill	C8 TRAIL sens	KKLEB cytotox	CF NFkB block	hiPSC survival
O=C(O)CCC(=O)Nc1cccc(-c2csc(-c3ccccc3)n2)c1	83*	15	2	5	14	-1
Cc1ccc(C)c(NC(=O)Cc2nc(CNCC(C)C)cs2)c1	14	.	-6	-1	-10	-1
C/C(CC(=O)Nc1cccc(F)c1)=N\NC(=O)c1ccncc1	15	.	-2	1	1	0
O=C(C(=O)N(Cc1ccccc1)Cc1ccccc1)c1c(-c2ccccc2)[nH]c2ccccc12	-23	.	24	-81*	94*	0
Cc1ccc(C2C(C#N)=C(N)Oc3n[nH]c(-c4cccs4)c32)cc1 (centres undefined)	33	19	9	-6	2	-2
CCCCn1c(N)c(-c2nc3ccccc3s2)c2c([N+](=O)[O-])nn(CC)c(=O)c21	1	-18	16	-55*	45	1
COc1ccc(/C=C(\NC(=O)c2ccccc2)C(=O)N2CCC(C)CC2)cc1	15	.	-1	16	-8	1
CC(C)N(Cc1ccccc1)C(=O)COC(=O)c1cnc(Cl)c(Cl)c1	23	.	75*	-12	-6	-1
N/C(=N\OC(=O)c1cccc(Br)c1)c1ccc(Br)cc1	-99	1	59*	-7	-1	-1
COc1ccc(NC(=O)CSc2nc3ccc(Nc4nc(N5CCOCC5)nc(N5CCOCC5)n4)cc3s2)cc1	15	.	23	-50*	56*	0
COc1cc(C(=O)c2nccc3cc(OC)c(OC)cc23)c([N+](=O)[O-])cc1OC	19	3	-1	-34	86*	-1
COC(=O)c1cccc(Cn2cc([N+](=O)[O-])cn2)c1	.	15	.	.	.	.
CCC(CO)Oc1cc(NCc2ccc(O)cc2)c2ncn(C(C)C)c2c1 (centres undefined)	2	.	-20	-3	7	0
CC(=O)OCC(=O)C1(O)CCC2C3CC(F)C4=CC(=O)CCC4(C)C3C(O)CC21C (centres undefined)	17	.	0	13	76*	-1
COc1ccccc1-c1cc2nc(-c3ccccc3)cc(N3CCN(C(=O)c4ccoc4)CC3)n2n1	-12	.	74*	12	4	6
CC(=O)Oc1cc2c3c(c1)/C(=C1/SC(=S)NC1=O)C(=O)N3C(C)(C)C=C2C	-22	0	6	11	52*	0
Cc1cc(C)c2sc(N(CCCN(C)C)C(=O)c3ccc(S(=O)(=O)N(C)C4CCCCC4)cc3)nc2c1	-9	.	76*	-14	42	0
CC1(C(=O)NS(=O)(=O)c2cccc(OC(F)F)c2)CCN1C(=O)Cc1cccs1 (centres undefined)	6	.	7	8	-11	-2
O=C(Nc1cc(Cl)cc(Cl)c1)N[C@@H]1CC[C@@H](CCNS(=O)(=O)c2cccc(F)c2)O[C@@H]1CO	-10	.	13	.	.	.
COc1ccc(C(CNC(=O)c2ccc3c(c2)OCCO3)N(C)C)cc1 (centres undefined)	-14	.	14	-15	-2	0

Source: PubChem BioAssay
